Rows were chosen to be rich in hits. Some 12% of all compounds tested hit in one or more screens of this group.
PI5P4Ka inh = PI5P4K alpha (human) kinase inhibition | P48426 | PI5P4Kalpha enzyme, ADP-Glo luminescence, 60 min; hits give low values | max response, % | actives 1.2% (n = 330,000) | AID 652105; active = max response of -50% or lower; inconclusive = between -30% and -50%; inactive = -30% or higher; also: value at the top dose of about 77 µM
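Single end-point luminescence (ADP-Glo) quantified ADP from PI5P4Kalpha turnover; ATP 5 microM final, 1 h at RT, 0.1% CHAPS and 0.28 mM EGTA in HEPES pH 7.4.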
BAZ2B block = inhibitors of human BAZ2B bromodomain | AlphaScreen BAZ2B-H3K14Ac peptide displacement | Potency, µM (top dose mostly 114 µM), usual class: inhibitors | actives 4.4% (n = 360,000) | AID 504333; also: nearly all actives have a fitted effect of over 60% in size
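Compounds, titrated to a top concentration of 110 uM, were incubated 30 min at room temperature with preformed BAZ2B/acetyl-K14 H3 peptide complex (50 nM each). Proximity signal was measured by AlphaScreen after 20 min with beads.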
G9a inh = blocks human histone lysine methyltransferase G9a. Q96KQ7. G9a H3K9 monomethylation, AlphaScreen, 2 h. Potency, µM (titrated, usually from 102 µM), most hits filed as inhibitors. actives 8.8% (n = 350,000); also: nearly all actives have a fitted effect of over 75% in size
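Enzyme 20 nM + cpd, 15 min RT; add b-H3K9 pep 500 nM / SAM 20 uM; 2 h RT; anti-H3K9me1 Ab 0.5 ug/mL + SA donor / anti-rabbit acceptor beads 20 ug/mL each, 10 min; AlphaScreen read.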
JMJD2A Tudor inh = blocks the human JMJD2A Tudor domain; actives 4.4% (n = 390,000); AID 504339; AlphaScreen JMJD2A-Tudor / H3K4me3 peptide binding; Potency, µM (top dose mostly 114 µM), usual class: inhibitors; O75164; also: nearly all actives have a fitted effect of over 50% in size
HP1b binding inh = HP1-beta chromodomain-methylated histone interaction inhibition; P83916; AlphaScreen HP1-beta / biotin-H3K9me3 peptide binding; Potency, µM (top dose mostly 114 µM), usual class: inhibitors; actives 0.56% (n = 390,000); AID 540317; also: nearly all actives have a fitted effect of over 70% in size
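Compound inhibition of the preformed complex between 50 nM HP1-beta and 50 nM biotinylated H3K9me3 peptide was read by AlphaScreen. Buffer was PBS pH 7.4 with 0.01% Tween-20. Incubations ran 30 min at room temperature, with 10 ug/mL donor/acceptor beads.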
PLK1 PBD block = blocks phosphopeptide binding to human PLK1 polo-box domain. P53350. Plk1 PBD binding of FITC phosphopeptide, fluorescence polarization. Potency, µM, actives largely listed as inhibitors. actives 2.8% (n = 360,000); also: series mostly up to about 57 µM; nearly all actives have a fitted effect of over 65% in size
A number is an active result; ! = not confirmed by another sample; [ ] = remark or other dose. Unless noted, calls follow the shape of the dose curve; as a rule, active = well fitted curve in the direction sought with a large enough effect; inconclusive = small, poorly fitted or top-dose-only effect, or another doubt; inactive = no such curve, though single readings can be large; an effect the other way counts as inactive or inconclusive.

Screening NC(=O)CC(NC(=O)c1cccc(Br)c1)c1ccc(N2CCN(c3ccccn3)CC2)c([N+](=O)[O-])c1 (centres undefined) returned PI5P4Ka inh inactive, BAZ2B block inconclusive, G9a inh 50µM, JMJD2A Tudor inh inconclusive, HP1b binding inh inactive and PLK1 PBD block inactive.
Screening CC(=O)Nc1ccc2c(c1)nc(CN1CCCC1)n2C returned BAZ2B block inactive, G9a inh 18µM, JMJD2A Tudor inh inactive, HP1b binding inh inactive and PLK1 PBD block inactive.
CCCC(=O)Nc1nnc(C2CCCO2)s1 (centres undefined) was read as PI5P4Ka inh inactive, BAZ2B block inactive, G9a inh inactive[0.501 µM], JMJD2A Tudor inh inconclusive, HP1b binding inh inactive and PLK1 PBD block inactive.
`COc1ccc(Cc2n[nH]c(=S)n2NC(=O)Nc2ccc(Cl)c(Cl)c2)cc1` gave PI5P4Ka inh inactive, BAZ2B block inactive, G9a inh inconclusive, JMJD2A Tudor inh inactive, HP1b binding inh inactive and PLK1 PBD block inactive.
For COc1ccc([C@H]2Oc3cc(O)cc(O)c3C(=O)C2[C@@H]2C(=O)c3c(O)cc(O)cc3O[C@@H]2c2ccc(OC)cc2)cc1 (some centres undefined) the results were PI5P4Ka inh -58.0, BAZ2B block inactive, G9a inh inactive, JMJD2A Tudor inh inconclusive, HP1b binding inh inactive and PLK1 PBD block inactive.
For Cc1ccccc1C1=CCN(c2ncc(NC(=O)c3ccc(Cl)cc3)cc2C(=O)O)CC1 the results were BAZ2B block 50µM, G9a inh inconclusive, JMJD2A Tudor inh 79µM and HP1b binding inh inconclusive.
Screening Cc1ccc(C)c(S(=O)(=O)Nc2cc(SCC(=O)O)c(O)c3ccccc23)c1 returned PI5P4Ka inh inconclusive, BAZ2B block 20µM, G9a inh 1.1µM, JMJD2A Tudor inh 40µM, HP1b binding inh inconclusive and PLK1 PBD block 1.5µM.
`Cn1ccnc1C(=O)c1cc(SCC(=O)NCc2ccccc2)nc2ccccc12` gave PI5P4Ka inh inactive, BAZ2B block inconclusive, G9a inh inconclusive, JMJD2A Tudor inh inactive[11.4 µM], HP1b binding inh inactive and PLK1 PBD block 21.2µM.
COc1ccc(C(CCN2CCCC2)c2c(OC)cc(OC)c3c(-c4ccccc4)cc(=O)oc23)cc1 (centres undefined) was read as PI5P4Ka inh inactive, BAZ2B block inactive, G9a inh inactive[12.7 µM], JMJD2A Tudor inh inconclusive, HP1b binding inh inactive and PLK1 PBD block inactive.
O=C(Nc1cc(S(=O)(=O)N2CCOCC2)ccc1O)c1ccco1 was read as PI5P4Ka inh inactive, BAZ2B block inactive, G9a inh inactive[0.501 µM], JMJD2A Tudor inh inactive, HP1b binding inh inactive and PLK1 PBD block 30µM.
Screening O=C(CCCCCN1C(=O)c2cccc3cccc(c23)C1=O)NO returned G9a inh inactive.
For O=C(C(=O)N1CCC(Cc2ccccc2)CC1)c1ccccc1Br the results were PI5P4Ka inh inactive and PLK1 PBD block inactive.
For O=[N+]([O-])c1cccc(S(=O)(=O)Nc2ccc(-c3ccc(N4CCOCC4)nn3)cc2)c1 the results were PI5P4Ka inh inactive, BAZ2B block inactive, G9a inh 45µM, JMJD2A Tudor inh inactive, HP1b binding inh inactive and PLK1 PBD block inactive.
`COc1ccccc1CNC(c1ccccc1)c1ccccc1` gave PI5P4Ka inh inactive, BAZ2B block inactive, G9a inh inactive, JMJD2A Tudor inh inactive, HP1b binding inh inactive and PLK1 PBD block inactive.
For CCOc1ccccc1NC(=S)Nc1ccccc1F the results were PI5P4Ka inh inactive, BAZ2B block inactive, G9a inh inactive, JMJD2A Tudor inh inactive, HP1b binding inh inactive and PLK1 PBD block inactive.
`CC(C(=O)Nc1ccc(C#N)cc1)N1CCN(C(=O)C2CC2)CC1` (centres undefined) gave PI5P4Ka inh inactive, BAZ2B block inactive, G9a inh inactive, JMJD2A Tudor inh inactive, HP1b binding inh inactive and PLK1 PBD block inactive.
Screening O=C(NCc1ccccc1F)Nc1nnc([C@H]2C[C@H](O)[C@@H](CO)O2)s1 returned PI5P4Ka inh inactive and PLK1 PBD block inactive.
For CCNc1ncc2nc(-c3cccs3)c(=O)n(Cc3cccs3)c2n1 the results were G9a inh inactive[0.501 µM].
Screening COc1ccc(OC)c(CNC(=O)C2CCC(=O)N2C(C)C)c1 (centres undefined) returned PI5P4Ka inh inactive, BAZ2B block inactive, G9a inh inactive, JMJD2A Tudor inh inactive, HP1b binding inh inactive and PLK1 PBD block inactive.
Cc1cc(C(=O)CSc2nc3ccc(Cl)cc3[nH]2)c(C)n1CC1CCCO1 (centres undefined) was read as PI5P4Ka inh inactive, BAZ2B block inconclusive, G9a inh 45µM, JMJD2A Tudor inh inconclusive, HP1b binding inh inactive and PLK1 PBD block inactive.
For Cc1ccc(NC(=O)c2sc3nc(N4CCOCC4)c4c(c3c2N)CC(C)(C)OC4)cc1 the results were PI5P4Ka inh inactive, BAZ2B block inactive, G9a inh inactive, JMJD2A Tudor inh inactive, HP1b binding inh inactive and PLK1 PBD block inactive.
For CCc1ccc(CN2CCN(C(=O)c3ccco3)CC2)cc1 the results were PI5P4Ka inh inactive, BAZ2B block 31.6µM, G9a inh 11.2µM, JMJD2A Tudor inh 20µM, HP1b binding inh inconclusive and PLK1 PBD block inactive.
`CCOC(=O)Cc1csc(NC(=O)c2csc3c2CCCC3)n1` gave BAZ2B block inactive, G9a inh 35µM, JMJD2A Tudor inh inactive, HP1b binding inh inactive and PLK1 PBD block inactive.
`COC(=O)C1SCC2C(=O)N(Cc3ccc(Cl)cc3)CC(=O)N21` (centres undefined) gave PI5P4Ka inh inactive, BAZ2B block inactive, G9a inh inactive, JMJD2A Tudor inh inactive, HP1b binding inh inactive and PLK1 PBD block inactive.
Cc1ccc(-c2n[nH]c(=S)n2/N=C/c2c(C)[nH]n(-c3ccccc3)c2=O)cc1 was read as PI5P4Ka inh -57.5, G9a inh 1.26µM, JMJD2A Tudor inh inconclusive, HP1b binding inh inactive and PLK1 PBD block inactive.
For COc1ccc(CN2CCN(S(=O)(=O)c3ccc(C)cc3)CC2)cc1OC the results were PI5P4Ka inh inactive, JMJD2A Tudor inh 50µM, HP1b binding inh inconclusive and PLK1 PBD block inactive.
CCCN1CCOC(CC(=O)Nc2ccc([N+](=O)[O-])cc2)C1=O (centres undefined) was read as PI5P4Ka inh inactive, BAZ2B block inactive, G9a inh 20µM, JMJD2A Tudor inh inactive[11.4 µM], HP1b binding inh inactive and PLK1 PBD block inactive.
For O=C(Cc1cccs1)N1CCN(c2nc(-c3ccc(Cl)cc3)cs2)CC1 the results were BAZ2B block inactive, G9a inh 71µM, JMJD2A Tudor inh inactive, HP1b binding inh inactive and PLK1 PBD block inactive.
CCN(CC)CCCn1c2c(c(SCC(=O)N3CCc4ccccc43)nc1=O)CCC2 was read as PI5P4Ka inh inactive, BAZ2B block inactive, G9a inh inactive[0.501 µM], JMJD2A Tudor inh inactive, HP1b binding inh inactive and PLK1 PBD block inactive.

Compound activity deposited in PubChem by National Center for Advancing Translational Sciences (NCATS).
